Screening results (PubChem)
A selection: hits, their analogues and other compounds. The true share with any hit is near 7.9%.
Lassa entry inh: qHTS for Inhibitors of binding or entry into cells for Lassa Virus | 300,000 compounds, 1.2% hits | Lassa virus pseudotype entry inhibition, cell reporter | Potency, µM (doses to about 37.9 µM), for the others: top-dose activity change, negative = inhibition, most hits filed as inhibitors; calls by dose curve; tested in HEK293 cells; note: potency is the fitted concentration of half-maximal effect; nearly all actives have a fitted effect of over 50% in size
HCMV antiviral: qHTS Assay for inhibitors of the human cytomegalovirus (HCMV); HFF cells, HCMV-luciferase reporter, 72 h; stronger effect = lower value; activity change, negative = inhibition, % at 57.5 µM; 410,000 compounds, 4.5% hits; in the data active = activity change below about -60%; inconclusive = no clear call, values can overlap the other calls; inactive = above about -39%
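HFF cells seeded 16 h at 37C, treated with compounds, infected with luciferase-reporter HCMV at MOI 1 PFU/cell; luciferase read at 72 h post infection, normalized to buffer-only and Salinomycin controls.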
Marburg entry inh: qHTS for inhibitors of binding or entry into cells for Marburg Virus; Potency, µM (top dose mostly 37.8 µM), without a hit: at the top dose activity change, negative = inhibition, most hits filed as inhibitors; AID 540276, 2011; Marburg virus pseudotyped entry inhibition, cell reporter; 300,000 compounds, 1.8% hits; calls by dose curve; tested in HEK293 cells; note: potency is the fitted concentration of half-maximal effect
HCV inhibitor: qHTS Assay for Inhibitors of Hepatitis C Virus (HCV); Huh7.5.1 HCVcc-Cre infection, luciferase reporter, 44 h; Potency, µM (top dose mostly 41.8 µM), inactives show top-dose activity change, negative = inhibition, hits mostly inhibitors; 340,000 compounds, 3.4% hits; active = well fitted inhibition curve with a large enough effect; inconclusive = small, poorly fitted or top-dose-only effect, or another doubt; inactive = no such curve, though single readings can be large or run the other way; note: potency is the fitted concentration of half-maximal effect
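A cell-based infection assay in which seeded cells (1,000 per well) receive test compound after 4 h, are inoculated with HCVcc-Cre at approximately 0.5 moi, and are incubated 44 h before luminescence detection.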
FMDV inh: High Throughput Screening for Foot and Mouth Disease Virus Antivirals | FMDV antiviral cell-based qHTS | Potency, µM (top dose mostly 57.9 µM), inactives show top-dose activity change, negative = inhibition, usual class: inhibitors | 410,000 compounds, 1.2% hits; calls by dose curve; tested in HEK293T cells; note: read-out not given here; potency is the fitted concentration of half-maximal effect; nearly all actives have a fitted effect of over 45% in size
Starred values were filed as active, the others as inactive; ? = inconclusive; . = not tested or not shown; [ ] = dose if it differs, or a comment. % is set by controls: 0 for no effect and ±100 for the full control effect.

SMILES | Lassa entry inh | HCMV antiviral | Marburg entry inh | HCV inhibitor | FMDV inh
COc1ccc(CCNc2nnc(Sc3nnnn3-c3ccccc3)s2)cc1OC | -21.5% | -98.2* | ? | 14.1µM* | 28.2µM*
CCS(=O)(=O)c1nc(S(=O)(=O)c2ccc(C)cc2)c(NCC(C)C)s1 | -22.4%[46.1 µM] | ? | 7.7%[46.1 µM] | . | 46.9%
O=C(NCC1CCCO1)c1cccc2c1C(=O)c1ccc(N3CCC(Cc4ccccc4)CC3)cc1S2(=O)=O (configuration not stated) | . | . | . | ? | 12.6µM*
CCC1(c2cccc(O)c2)CCCCN(C)C1 (configuration not stated) | . | -68.2* | . | -65.7% | -14.9%
CC(C)c1ccc2c(c1)CCC1C(C)(CN)CCCC21C (configuration not stated) | ? | -27.3 | 10µM* | ? | ?
COCCCNC(=S)N1CCN(Cc2ccc3c(c2)OCO3)CC1 | . | -102.7* | . | 9.6% | -18.1%
Cc1ccccc1-n1ccnc1SCC(=O)Nc1cccc(S(=O)(=O)NC2=NCCC2)c1 | ? | -61.0* | 1.7% | -1.2% | 19.2%
COc1ccc(C(=O)C(C)Oc2cccc(NC(=O)c3cccc([N+](=O)[O-])c3)c2)cc1 (configuration not stated) | ? | -33.6 | ? | 11.2µM* | 0.0%
Cc1sc(NC(=O)COc2cccc(-n3cnnn3)c2)c(C#N)c1C | -7.6% | -61.9* | ? | -23.1% | 2.6%
COc1cccc(C(=O)NCCSc2c(C)[nH]c3ccccc23)c1OC | . | -32.1 | . | 12.6µM* | ?
Cc1ccc(C(=O)Nc2ccc3c(c2)CCC3)cc1S(=O)(=O)N1CCOCC1 | 12.5%[46.1 µM] | -62.1* | ? | ? | 22.6%
COc1ccc(C(C)(O)c2nc(-c3ccc(N(C)C)cc3)cs2)cc1 (configuration not stated) | . | ? | . | . | -24.3%
Clc1ccc(N2CCN(c3ncnc4c3nc3n4CCCC3)CC2)cc1 | -17.7%[46.1 µM] | -68.5* | . | . | ?
O=C(O)CCn1cnc2onc(-c3ccccc3Cl)c2c1=O | 15.5%[46.1 µM] | 11.7 | -10.0%[46.1 µM] | . | 29.6%
Cc1cccc(C)c1OCC(=O)OC/C(O)=C(\C#N)c1nc2ccccc2[nH]1 | 3.8% | ? | 4.4% | 25.4% | -7.9%
O=C(NNc1nc(-c2ccccc2)cs1)c1ccccc1 | ? | -32.9 | ? | ? | 24.1%
COc1ccc(-c2cnc(SCC(=O)Nc3ccc4c(c3)OCO4)n2Cc2ccco2)cc1 | ? | -24.3 | ? | 14.1µM* | ?
Cc1c2cnn(CC(=O)NCc3ccc(F)cc3)c(=O)c2c(C)n1Cc1cccc(Cl)c1 | -1.4%[46.1 µM] | -18.4 | ? | . | -23.3%
CC1(c2nc3ccccc3[nH]2)c2ccccc2C(=O)N1C1CC1 (configuration not stated) | . | 13.0 | . | . | -23.7%
CC(=O)c1ccc(S(=O)(=O)N2CCN(CC(=O)Nc3ccc(Cl)c([N+](=O)[O-])c3)CC2)cc1 | . | -2.4 | . | -18.4% | ?
COc1cc(OC)c2nc(C)c3c(c2c1)N(c1ccc(O)cc1)CC3 | ? | -102.8* | ? | ? | ?
COc1ccc(CN2C(=O)CCC2(C)c2nnnn2Cc2ccccc2)cc1 (configuration not stated) | . | 17.2 | . | . | -16.8%
Cn1c(=N)n(CC(=O)c2ccc(F)cc2)c2ccccc21 | ? | ? | ? | ? | -24.2%
Cc1ccc(CN2C(=O)c3ccccc3Sc3ccc(C(=O)N4CCOCC4)cc32)cc1 | -22.7%[46.1 µM] | -38.5 | . | . | 2.2%
OC[C@H]1O[C@@H](c2nc(-c3ccc4[nH]ccc4c3)no2)[C@H](O)[C@@H](O)[C@H]1O | . | 38.7 | . | . | -5.8%
SMILES | Lassa entry inh | HCMV antiviral | Marburg entry inh | HCV inhibitor | FMDV inh
CC(C)N(C(=O)[C@H]1C[C@H](CC(=O)NCCCN(C)C)C(=O)N2CCc3c([nH]c4cc(-c5ccco5)ccc34)[C@]12C)C(C)C | . | -24.2 | . | 8.91µM* | 0.0%
CC(C)N1C(=O)/C(=C/C=C/c2ccco2)C(=O)N(Cc2ccco2)C1=O | ? | -38.2 | 3.98µM* | ? | 17.8µM*
CC(=O)N1CCc2c(sc(NC(=O)c3ccc4c(c3)OCCO4)c2C#N)C1 | . | 39.8 | . | 2.82µM* | 21.4%
O=C(N/N=C/c1cccs1)c1cc(C2CC2)nc2ccccc12 | -26.2% | -21.9 | ? | ? | -9.4%
COC(=O)C1=C(C)N(Cc2ccccc2)C(=NCCc2ccc(O)cc2)NC1c1ccc(Br)cc1 (configuration not stated) | . | . | 1.8%[14.2 µM] | . | .
CCCCN1/C(=C/c2ccc3ccccc3[n+]2CC)Sc2ccccc21 | 2.24µM* | . | 5.62µM* | 8.91µM* | 20µM*
CSc1ccccc1NC(=O)COC(=O)c1ccc(-n2nc(C)cc2C)cc1 | -0.8% | -106.6* | 22.1% | -3.2% | -19.3%
